In PubChem BioAssay AID1488 (Vanderbilt High Throughput Screening Facility, 2009):
About 310 (18%) of roughly 1,700 compounds were called active. About 25% were inconclusive and are not listed.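 Rule for the calls: active = fluorescence change differs from the solvent-only DMSO control mean at a set confidence level in both duplicate runs; inconclusive = differs from solvent-only control mean in just one of two runs; inactive = the rest.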 The entries come from a sample that favours actives as a whole.

Target: Muscarinic acetylcholine receptor M1 (Rattus norvegicus) (UniProt P08482)
Sequence (P08482 whole entry, looked up): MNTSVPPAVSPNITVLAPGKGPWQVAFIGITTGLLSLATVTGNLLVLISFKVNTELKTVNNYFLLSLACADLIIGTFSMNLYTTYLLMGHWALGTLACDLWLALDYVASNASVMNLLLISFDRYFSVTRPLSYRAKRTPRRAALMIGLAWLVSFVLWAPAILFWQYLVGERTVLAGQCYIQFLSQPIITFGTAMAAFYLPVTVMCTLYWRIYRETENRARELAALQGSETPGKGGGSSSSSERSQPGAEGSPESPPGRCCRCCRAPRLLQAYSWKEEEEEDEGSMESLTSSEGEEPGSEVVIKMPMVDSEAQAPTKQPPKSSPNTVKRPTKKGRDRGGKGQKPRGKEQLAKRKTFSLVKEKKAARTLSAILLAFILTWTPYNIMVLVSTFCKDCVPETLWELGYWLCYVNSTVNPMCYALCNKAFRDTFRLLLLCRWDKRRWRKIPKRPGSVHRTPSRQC
Assay: direct agonism at rat M1 receptor – CHO-M1 cells, Fluo-4 calcium, duplicate retest, confirmation (AID 1488);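 note: an EC20 dose of acetylcholine follows compound addition during the same imaging run; raw fluorescence intensity difference in instrument units with no normalization to controls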
Details: Fluo-4 calcium fluorescence, agonist mode, at 10 µM, actives lie on both sides

Fluorescence change (max-min), inactive:
Fc1ccc2[nH]c3c(N4CCSCC4)ncnc3c2c1 6.07
CCc1nc(Nc2ccc3nccnc3c2)c2oc3ccccc3c2n1 -1.32
Cc1nc(CNS(=O)(=O)c2ccc(Oc3ccccc3)cc2)cs1 -2.69
CCOc1ccc(NC(=O)N2CC=C(n3c(=O)[nH]c4ccccc43)CC2)cc1 -24
COc1ccccc1N1CCN(C(=O)c2c(-c3c(Cl)cccc3Cl)noc2C)CC1 -19.2
FC(F)(F)COc1nc(N2CCCCC2)nc(N2CCNCC2)n1 -8.96
COc1cccc(-n2cc3c(c2-c2ccccc2)c(=O)n(C)c(=O)n3C)c1 -22.4
CC(NC(=O)CSc1nc2c(cc1C#N)CN(C)CC2)c1ccccc1 (stereo not given) 41.3
O=C(CC1Nc2ccccc2NC1=O)Nc1ccccc1 (stereo not given) -7.08
Cn1c(C(=O)NCCc2ccsc2)cc2c(=O)n(C)c3ccccc3c21 -12.8
Cn1c(=O)c2c(nc(SCC(=O)Nc3ccccc3N3CCCCC3)n2C)n(C)c1=O -20.5
O=C(Nc1ccccc1N1CCN(C(=O)c2ccccc2)CC1)c1ccc2c(c1)OCO2 -2.28
COc1ccc(CCNC(=O)c2ccco2)cc1 -16.3
O=C(O)c1ccc(COCC(F)(F)F)cc1 -6.5
Cc1cc(NC(=O)COc2ccc(Cl)cc2Cl)n(CCC#N)n1 -3.95
O=C(NCc1ccccn1)c1ccc2nc(-c3ccco3)c(-c3ccco3)nc2c1 28.5
O=C(COC(=O)CCc1c[nH]c(=O)[nH]1)Nc1ccccc1Cl 13.2
COCCNC(=O)C(c1ccc(C)o1)N(Cc1cccs1)C(=O)c1snc(C(N)=O)c1N (stereo not given) -1.36
O=C(CSc1nnc(Cn2cnc3ccccc32)o1)c1ccccc1 -8.96
O=C(Nc1nc(-c2ccc3c(c2)OCO3)cs1)c1ccncc1 -8.33
COc1ccc(C(C(O)C(=O)c2c[nH]c3ccccc23)N2CCN(c3ccccc3)CC2)cc1 (stereo not given) -11.7
C(=N\n1cnnc1)/c1cccnc1 -17.4
Cc1ccc2oc(=O)c3cnn(CC(=O)N4CCN(c5ccccn5)CC4)c3c2c1 -16.8
c1cnn(-c2cc(N3CCOCC3)ncn2)c1 -19
Cc1nn2c(c1-c1ccccc1)N=C(c1ccco1)CC2c1ccccc1 (stereo not given) 21.8
O=C1c2ccccc2-c2ncnc3c(N4CCOCC4)cc(N4CCOCC4)c1c23 -15.7
CC(C)(C)c1cc(CN2CCN(CCC#N)CC2)cc(C(C)(C)C)c1O 23.3
COc1ccccc1Cc1nc(-c2ccc(C)cc2)no1 -14
CC(=O)Nc1ccc(NC(=O)CN2CCCC(C)C2)c(Cl)c1 (stereo not given) -10.1
O=C(Cn1cc(C(=O)c2cccs2)c2ccccc21)NCc1cccs1 -4.9
CCOc1nc(-c2ccc(OC)cc2)ccc1-c1noc(-c2cc(OC)c(OC)c(OC)c2)n1 -5.3
Cc1cc2cc(CN(Cc3cccs3)Cc3nnnn3CC3CCCO3)c(=O)[nH]c2cc1C (stereo not given) 7.46
CCOc1cc(N2CCOCC2)c(OCC)cc1NC(=O)COc1cccc2cccnc12 -14.8
O=C(c1ccccc1)c1ccc(OC(=O)N2CCCC2)cc1 -8.75
O=C(NCCc1ccc2c(c1)OCCO2)c1cc2ccccc2o1 25
CC1CCCC(C)N1C(=O)CN1CCN(c2nc(-c3ccc(F)cc3)cs2)CC1 (stereo not given) -5.14
Cc1ccc(S(=O)(=O)Nc2ccc3ncccc3c2)cc1 17.4
COC(=O)c1ccc(CSc2nc3ccccc3c(=O)n2-c2cccc(OC)c2)o1 -9.69
CCOc1ccc2[nH]c(=O)c(CN(Cc3nnnn3Cc3ccccc3)CC3CCCO3)cc2c1 (stereo not given) 19.2
CN1C(=O)c2ccc(NC(=O)c3c(F)c(F)c(F)c(F)c3F)cc2C1=O 1.53
COc1cccc2c(C)c(C(=O)O)[nH]c12 4.27
O=C(Nc1cccc(NC(=O)N2CCN(c3ccccc3)CC2)c1)N1CCN(c2ccccc2)CC1 1.01
c1n[nH]c(NCc2ccc3c(c2)OCO3)n1 -9.45
O=C(CSc1nnc(-c2ccco2)n1Cc1ccccc1)NC(=O)NCc1ccco1 -3.05

Fluorescence change (max-min), active:
CCOC(=O)c1cc2n(c1N)-c1ccccc1C2=O 1700
CCOC(=O)C1CCCN(Cc2nc(N)nc(Nc3ccc(C)cc3)n2)C1 (stereo not given) 127
COc1ncnc2c1N=C1CC(C)(C)CC(N)=C1S2 175
O=C(CSc1nc2ccccc2o1)N1CCN(c2ccc(Cl)cc2)CC1 -34.5
CCCN1CC=C2C(C#N)=C(N)C(C#N)(C#N)C(c3cc(OC)ccc3OC)C2C1 (stereo not given) 85.5
CC(=O)OC(C)C[N+](C)(C)C (stereo not given) 529
O=C(NCCC1=CCCCC1)C1CCN(Cc2cnn(-c3ccccc3)c2-n2cccc2)CC1 -25.7
CCOc1ccc2nc(N3CCCN(C(=O)Nc4ccccc4C)CC3)c(C#N)cc2c1 282
CCOc1cc(-c2nc3cc(C)ccn3c2NCC2CCCO2)ccc1O (stereo not given) -30.6
Cc1ccc(C(=O)COc2cccc(NC(=O)c3ccco3)c2)cc1 131
CC(C[N+](C)(C)C)OC(N)=O (stereo not given) 389
c1ccc2c(c1)OCC(CNc1ncnc3nc[nH]c13)O2 (stereo not given) 512
COc1ccc2nc(N3CCCC(O)C3)c(C#N)cc2c1 (stereo not given) 206
CCN=C1SC(CC(=O)Nc2ccc(C)cc2)C(=O)N1CC (stereo not given) -26.1
CCN(CC)c1ccc2oc(=O)c(C)nc2c1 165
N#CC1=C(N)Oc2c(sc3ccccc23)C1c1ccco1 (stereo not given) 140
Cc1cccn2c(=O)c3cc(C#N)c(=NC(=O)c4cccnc4)n(CC4CCCO4)c3nc12 (stereo not given) 310
COc1ccccc1NC1=NC(c2ccc(Cl)cc2)N=C(N)N1 (stereo not given) -28.2
CC(C)OCCCNc1ncnc2c1[nH]c1ccc(F)cc12 51.6
CCN(CC)c1ccc2cc(C(=O)O)c(=O)oc2c1 153
CCOC(=O)CSc1nc2c(sc(=S)n2CCc2ccccc2)c(=O)n1Cc1ccco1 -34.1
